TSHR agonist: TSH receptor (human) agonism; P16473; HEK293-CNG-TSHR cells (CNG channel as cAMP sensor), membrane potential dye, cAMP; Potency, µM (series often up to 57.1 µM), for the others: at the highest dose activation, hits mostly activators; hit rate 0.48% among 73,000; active means well fitted activation curve with a large enough effect in the main read-out, with a control signal flat, not every such curve was filed as active; inconclusive means small, poorly fitted or top-dose-only effect, or a change in a side signal; inactive means no such curve, though single readings can be large or run the other way; % of control where 0% means no effect;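 further: the control signal comes from parental cells without the receptor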
Target sequence (P16473 whole entry, looked up): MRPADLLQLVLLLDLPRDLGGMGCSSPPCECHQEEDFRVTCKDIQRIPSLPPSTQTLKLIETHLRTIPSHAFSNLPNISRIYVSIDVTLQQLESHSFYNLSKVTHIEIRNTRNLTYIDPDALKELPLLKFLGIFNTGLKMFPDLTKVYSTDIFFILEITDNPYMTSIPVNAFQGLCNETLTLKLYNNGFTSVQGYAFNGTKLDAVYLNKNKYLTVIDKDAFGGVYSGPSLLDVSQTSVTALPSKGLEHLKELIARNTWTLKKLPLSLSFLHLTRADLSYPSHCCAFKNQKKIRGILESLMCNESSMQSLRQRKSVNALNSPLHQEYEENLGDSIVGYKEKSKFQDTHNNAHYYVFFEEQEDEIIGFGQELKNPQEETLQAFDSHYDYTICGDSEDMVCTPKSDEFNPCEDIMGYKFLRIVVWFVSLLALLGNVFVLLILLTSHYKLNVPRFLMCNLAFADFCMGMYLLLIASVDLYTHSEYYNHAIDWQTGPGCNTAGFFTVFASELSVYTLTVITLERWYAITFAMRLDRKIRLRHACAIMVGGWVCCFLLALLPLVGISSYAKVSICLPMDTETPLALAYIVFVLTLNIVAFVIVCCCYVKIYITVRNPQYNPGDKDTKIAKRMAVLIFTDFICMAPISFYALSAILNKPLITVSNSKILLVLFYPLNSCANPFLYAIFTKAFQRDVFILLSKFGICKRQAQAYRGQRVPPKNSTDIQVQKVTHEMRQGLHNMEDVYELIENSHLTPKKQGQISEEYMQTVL
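HEK 293 cells stably expressing TSHR and a cAMP-gated CNG channel; parental CNG-only cells as counterscreen. Cells preloaded 60 min with membrane potential dye plus 100 uM RO 20-1724, then compound 30 min; fluorescence read at 590 nm.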
Tau fil binding: binds recombinant human tau filaments. P10636. Potency, µM (doses to about 57.1 µM), inactives show top-dose activity change, negative = inhibition. hit rate 2% among 71,000. recombinant tau filaments, thioflavin S fluorescence, 15 h; filaments grown with octadecylsulfate alongside compound. AID 596;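 further: on the % scale 0 is the no-effect control and ±100 the full control effect; actives lower thioflavin S fluorescence by blocking filaments or displacing dye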
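Tau 2 uM in ThS buffer dispensed; compound added; 60 uM ODS added (finals 1 uM tau, 30 uM ODS); 15 h 37 C; fluor ex450/em510.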
Hsp90 Hop PPI: changes Hsp90-Hop TPR2A binding signal, up or down; AlphaScreen TPR2A-His6 binding biotin-Hsp90 C-terminal peptide; AID 595; Potency, µM (top dose mostly 57 µM), inactives show top-dose activity change, negative = inhibition; hit rate 0.44% among 71,000; active means well fitted curve in either direction with a large enough effect; inconclusive means small, poorly fitted or top-dose-only effect, or another doubt; further: on the % scale 0 is the no-effect control and ±100 the full control effect
DNA Pol III inh: inhibitors of bacterial DNA polymerase III holoenzyme; hit rate 0.25% among 71,000; reconstituted DNA polymerase III holoenzyme replication, biochemical; Potency, µM (top dose mostly 57.1 µM), for the others: top-dose activity change, negative = inhibition; further: on the % scale 0 is the no-effect control and ±100 the full control effect
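Reconstituted *E. coli* holoenzyme (0.35 nM Pol III, 1 nM beta, 154 nM SSB, 2 nM primase) was preincubated with compound for 15 min at RT. Synthesis on 1.4 nM ssM13Gori ran 35 min, then was stopped with PicoGreen/EDTA and read as dsDNA fluorescence.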
HEK293 cAMP cs: raises cAMP in parental HEK293 cells, TSHR agonist counter-screen; parental HEK293 CNG cAMP sensor, membrane potential fluorescence; Potency, µM (titrated, usually from 57.1 µM), inactives show at the top dose activation, usual class: activators; hit rate 2.5% among 73,000; AID 938; further: % of control where 0% means no effect; nearly all actives have a fitted effect of over 55% in size
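Parental HEK 293 cells stably expressing a cAMP-gated CNG channel were loaded with membrane potential dye containing 100 uM RO 20-1724 for 60 min. Compound added for 30 min; depolarization read as fluorescence intensity at 590 nm.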
* = called active by the depositor; i = inactive; ? = inconclusive; / = no result shown; [ ] = dose if it differs, or a comment. In the library only some 5.1% were active in any assay of this set; here they are far more common. Unless noted, the call rests on the fitted dose curve; in most records, active means well fitted curve in the direction sought with a large enough effect; inconclusive means small, poorly fitted or top-dose-only effect, or another doubt; inactive means no such curve, though single readings can be large; an effect the other way counts as inactive or inconclusive. Potency means the concentration at half of the fitted maximal effect.

SMILES | TSHR agonist | Tau fil binding | Hsp90 Hop PPI | DNA Pol III inh | HEK293 cAMP cs
CCCC(c1nnnn1CCc1ccccc1)N1CCN(C2CCCC2)CC1 (stereo not drawn) | ? | 8% | -2% | -2% | 16µM*
Cc1ccc(OCc2nn3c(-c4ccco4)nnc3s2)cc1 | ? | 9% | -3% | 1% | ?
COc1ccccc1-c1cncnc1N1CCN(C)CC1 | 1% | -3% | -8% | -7% | -11%
CCC(CC)COC(=O)C(C#N)c1nc2ccccc2nc1N1CCOCC1 (stereo not drawn) | 21% | 3.2µM* | -7% | -7% | 30%
C[C@H]1CCCC2(CC[N+](C)(CCC[N+](C)(C)C)CC2)C1 (stereo partly drawn) | 1%[11.4 µM] | 0%[11.4 µM] | 5%[11 µM] | -7%[11.4 µM] | 1%[11.4 µM]
Nc1cc(-c2cccc(F)c2)nn1S(=O)(=O)c1cccc2nsnc12 | 17% | 16µM* | ? | 2% | 5%
CN(CC(=O)O)Cc1c[nH]c2ccccc12 | 3%[11.4 µM] | -2%[11.4 µM] | -2%[11 µM] | -12%[11.4 µM] | -2%[11.4 µM]
COC(=O)NC(c1ccco1)[C@]1(C(C)=O)CCCC1=O (stereo partly drawn) | 5%[11.4 µM] | / | / | / | -1%[11.4 µM]
COc1cc(C(=O)O[C@@H]2CC(C)=CC[C@@]3(C)CC[C@](O)(C(C)C)[C@H]23)ccc1O | 9% | 40µM* | -5% | -2% | 23%
CCCn1c(N2CCN(S(=O)(=O)Cc3ccccc3)CC2)nc2ccccc21 | ? | 5% | 3% | -8% | 25µM*
O=C(Cc1cccs1)N(Cc1ccco1)C1(C(=O)NC2CCCC2)CCCCC1 | ? | 8% | 6% | 0% | 0.13µM*
O=c1c(CCc2ccccc2)nc2cnc(N3CCOCC3)nc2n1Cc1ccc(F)cc1 | ? | 17% | -3% | -10% | ?
COC(=O)c1ccccc1NC(=O)C1CC(=O)N(c2ccc(F)cc2)C1 (stereo not drawn) | ? | 0% | -5% | 0% | 25µM*
COc1ccc(N2CCN(C(=O)CSc3nnc(C)c(=O)[nH]3)CC2)cc1 | ? | 1% | -3% | -8% | 1.3µM*
Cc1cc(-c2csc(NC(=O)c3cc4ccccc4o3)n2)c(C)n1C | -10% | 10µM* | -10% | -2% | -18%
COc1ccc(C(=O)CSc2nnc(Cc3ccccc3)o2)cc1 | / | 27% | 8% | -10% | 18%
COc1ccccc1-c1nccc(NCc2cccnc2)n1 | 10% | -17% | -2% | -1% | 16%
COc1ccc(CNc2ccnc(-c3ccccc3Cl)n2)c(OC)c1 | ? | -4% | 1% | -5% | 10µM*
N#CCCn1c(=O)c(-c2ccc(F)cc2)nc2cnc(N3CCNCC3)nc21 | 1% | 6% | 0% | -12% | 5%
Cc1cc(C)c(C#N)c(SCC(=O)OC2CCCCC2)n1 | ? | -2% | 32µM* | 3% | ?
COc1cccc(OCCSc2nnc3sc4ccccc4n23)c1 | ? | 14% | 1% | -3% | 16µM*
COc1ccc(-n2nc(C(=O)NCc3ccco3)c3c4ccccc4n(C)c3c2=O)cc1 | ? | 27% | 1% | -1% | 10µM*
O=C(c1ccncc1)N1CCN(C(=O)c2ccco2)CC1 | / | 9% | -2% | -1% | -1%
Brc1ccc(-c2nn3c(-c4ccncc4)nnc3s2)o1 | 7% | 12% | -3% | -6% | -1%
COC(=O)c1sccc1NC(=O)c1ccc(Br)o1 | ? | 21%[11.4 µM] | 2%[11 µM] | -4%[11.4 µM] | 4µM*
SMILES | TSHR agonist | Tau fil binding | Hsp90 Hop PPI | DNA Pol III inh | HEK293 cAMP cs
CC(=O)c1cccc(NC(=O)c2cc(-n3cnnc3)ccc2Cl)c1 | 2% | -9% | -1% | 0% | 2%
COC(=O)c1ccccc1NC(=O)CSc1nnnn1-c1ccc(C)cc1C | 10% | 10µM* | -12% | -2% | 18%
Cn1c(=O)oc2cc(S(=O)(=O)NCCC(=O)N3CC=C(c4ccccc4)CC3)ccc21 | / | -8% | 0% | -7% | 26%
COC(=O)c1ccccc1NC(=O)Cn1c(-c2nonc2N)nc2ccccc21 | ? | 258% | -3% | 0% | 16µM*
Cc1cc(=O)[nH]c(-n2nc(C)cc2C)n1 | -1% | -8% | -17% | -3% | 0%
O=C(O)CCC(=O)N(Cc1cccnc1)Cc1cccc(F)c1 | 0% | -14% | -1% | 0% | 10%
Cn1cccc1C(=O)N1CCC2(CC1)CCN(c1ccc(-c3ccccc3)cc1)CC2 | / | 16µM* | -23% | 15% | -10%
CCC(=O)Oc1ccc2c(C)cc(=O)oc2c1C | -7% | 20% | 1% | -7% | -9%
COc1cccc(Cn2c(=O)c(-c3cccs3)nc3cnc(N4CCN(C)CC4)nc32)c1 | 2% | i | 14% | -6% | -10%
CCOc1ccc(NC(=O)Cn2nnc(-c3ccccc3NC(=O)CC)n2)cc1 | -2% | 101% | 0% | -2% | -5%
O=C(CCN1CCOCC1)Nc1ccc(F)cc1F | 2%[11.4 µM] | -22%[11.4 µM] | 6%[11 µM] | -11%[11.4 µM] | 8%[11.4 µM]
CCC[C@H](Sc1nc(N)nc2nc[nH]c12)C(=O)O | 6%[11.4 µM] | 0%[11.4 µM] | 4%[11 µM] | 10%[11.4 µM] | 24%[11.4 µM]
O=C(Nc1cccc(F)c1)N1CCCC2(CCN(C(=O)c3ccco3)CC2)C1 | 22% | 5% | 1% | -10% | 18%
O[C@H](C[C@@H]1CCCCN1)c1ccc2c(c1)oc1ccccc12 | -4%[11.4 µM] | 14%[11.4 µM] | -8%[11 µM] | -10%[11.4 µM] | 8%[11.4 µM]
CCOC(=O)c1c(C)c(C(=O)Nc2cc(F)ccc2F)c(C)n1C | ? | 71% | -2% | 0% | 7.9µM*
CC[C@]1(c2ccccc2)NC(=O)N(C)C1=O | / | 2%[25.6 µM] | 2%[26 µM] | -2%[25.6 µM] | 0%[25.6 µM]
O=C(Nc1cccc2ccccc12)OC1C=CS(=O)(=O)C1 (stereo not drawn) | ? | 345% | ? | -2% | 32µM*
CC1CCC2C(=O)OC(CO)CN2C1c1ccc(Br)cc1 (stereo not drawn) | 5%[11.4 µM] | / | / | / | 16%[11.4 µM]
CCn1c2ccccc2c2cc(NC(=O)Cc3ccc(S(=O)(=O)N4CCOCC4)s3)ccc21 | -11% | 6.3µM* | -24% | -5% | -1%
C[C@@H]1C=C[C@](Cc2ccccc2)(C(=O)NCCc2c[nH]c3ccccc23)N1C(=O)c1ccccc1 | ? | 4% | -14% | 3% | 2.5µM*
Cc1occc1-c1nnc(SCC(=O)c2cc3ccccc3oc2=O)o1 | 9% | 10µM* | ? | ? | 6%
Cc1cc(C)n(-c2nncc(-c3ccccc3)n2)n1 | -2% | 16µM* | -27% | -5% | -16%
Oc1ccc2cc(SSc3ccc4cc(O)ccc4c3)ccc2c1 | ? | -17% | ? | -13% | 6%
OC(CN(c1ccccc1)c1ccccc1)Cn1cnc2ccccc21 (stereo not drawn) | / | 13µM* | -23% | 5% | 30%
COCCn1c(C)nc2oc3ccc(Br)cc3c(=O)c2c1=O | -16% | 16µM* | -6% | -9% | -6%
COC(=O)/C=C\CCc1coc(/C=C\CNC(=O)OC)n1 | -5%[11.4 µM] | / | / | / | 1%[11.4 µM]
CCCCNc1cc(NC(C)=O)cc2cc(OC)c(OC)cc12 | -12% | 25µM* | -20% | -6% | -15%
